# C diff growth: blocks growth of Clostridium difficile; Clostridium difficile clinical isolate growth, OD600, 24 h; hits give low values; growth activity, negative = inhibition, % at 16 µg/mL (by protocol); actives 0.25% (n = 86,000); AID 1259249;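 active = mean growth activity at or below -80% and every replicate also at or below -80%; inconclusive = mean at or below -80% but some replicate above -80%; inactive = mean growth activity above -80%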;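 also: 0% = DMSO wells and -100% = levofloxacin 16 µg/mL wells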
# T cruzi growth-1: blocks T. cruzi growth in NIH3T3 culture; T. cruzi beta-gal in NIH3T3, GalScreen luminescence, 90 h; inhibition, % at 8.34 µM; actives 5.9% (n = 77,000); AID 624255;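 active = mean inhibition above about 93%, with at least 55% of replicates each passing it, limit read from the data, passing the limit was not always enough; inconclusive = only one of those two conditions holds; inactive = neither condition holds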
# Pf Dd2 growth: inhibitors of Plasmodium falciparum Dd2 growth. activity change, % at 10 µM. P. falciparum Dd2 growth, SYBR Green, 72 h; hits give low values. actives 2.3% (n = 94,000); in the data active = activity change below about -80%; inconclusive = no clear call, values can overlap the other calls
# T cruzi growth-2: inhibitors of T. cruzi proliferation; shares compounds with T cruzi growth-1; T. cruzi beta-gal in NIH3T3, GalScreen luminescence, 90 h; inhibition, % at 8.35 µM; actives 72% (n = 5,600); AID 651739;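 active = mean replicate inhibition above about 95% and at least 55% of replicates individually reaching it, limit read from the data; inconclusive = only one of the two criteria is met; inactive = neither criterion is met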
# T cruzi growth-3: blocks T. cruzi growth in NIH3T3 host cells; inhibition, % at 2.09 µM; actives 21% (n = 5,600); shares compounds with T cruzi growth-1; T. cruzi beta-gal in NIH3T3, GalScreen luminescence, 90 h;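 active = mean inhibition above about 95%, with at least 55% of replicates also reaching it, limit read from the data; inconclusive = meets just one of the two conditions; inactive = meets neither condition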;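 also: plate controls were neutral control median for no effect and positive control median for full effect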
# NIH3T3 tox: kills mouse NIH/3T3 fibroblasts; shares compounds with T cruzi growth-1; NIH/3T3 viability, CellTiter-Glo ATP luminescence, 90 h; cytotoxicity (signal decrease), % at 8.35 µM; actives 14% (n = 5,600); AID 651742;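 active = mean signal decrease across replicates above about 35% based on untreated-well scatter, with enough replicates individually passing, limit read from the data; inconclusive = no rule stated though some were filed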;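 also: 0% = median of neutral control wells and 100% = median of positive control wells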
# 3T3 cytotox 2: NIH/3T3 (mouse) viability loss. inhibition, % at 24.9 µM. actives 56% (n = 5,600). NIH/3T3 viability, CellTiter-Glo ATP luminescence, 90 h. shares compounds with T cruzi growth-1;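 active = mean loss of cell viability signal at or above a set limit, and enough replicates individually reaching it; inconclusive = meets only the mean limit or only the replicate share; inactive = meets neither condition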;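 also: 0% = median of neutral control wells and 100% = median of positive control wells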
# * marks the source's active call; other numbers are inactive results; ? = inconclusive; . = no result given. This is a sample that favours compounds with a hit; in the whole collection about 6.8% have one here.
SMILES,C diff growth,T cruzi growth-1,Pf Dd2 growth,T cruzi growth-2,T cruzi growth-3,NIH3T3 tox,3T3 cytotox 2
C[C@@H]1CN([C@@H](C)CO)S(=O)(=O)c2ccc(C#Cc3ccccn3)cc2O[C@@H]1CN(C)Cc1ccccc1,1,108*,-33,109*,86,43*,21
COc1ccc(S(=O)(=O)N(C)C[C@H]2OCCCC[C@H](C)Oc3ccc(NS(=O)(=O)c4ccc(F)cc4)cc3C(=O)N([C@H](C)CO)C[C@H]2C)cc1,5,69,-80,.,.,.,.
COc1ccc(C#Cc2ccc([C@H]3[C@H]4CN(C(=O)Nc5ccc(F)cc5)CCCCN4[C@H]3CO)cc2)cc1,26,79,-9,.,.,.,.
C[C@@H]1CCCCO[C@H](CN(C)S(=O)(=O)c2ccc(Cl)cc2)[C@@H](C)CN([C@@H](C)CO)C(=O)c2cc(NC(=O)Nc3ccc4c(c3)OCO4)ccc2O1,-1,103*,-83*,108*,104*,-2,-4
C[C@@H]1CCCCO[C@@H](CN(C)C(=O)c2ccccc2)[C@H](C)CN([C@H](C)CO)C(=O)c2cc(NC(=O)CCCN(C)C)ccc2O1,-1,22,-12,.,.,.,.
CCCN1C[C@H](C)[C@@H](OC)CN(C)C(=O)c2ccc(NC(=O)Nc3cccc(F)c3)cc2OC[C@H]1C,.,-62,-52,.,.,.,.
COc1ccc2c3c(n(C)c2c1)[C@@H](CO)N(S(=O)(=O)c1ccc(C)cc1)CC31CCN(C)CC1,-5,.,-59,.,.,.,.
O=C(NCc1ccc(F)cc1)[C@@H]1[C@@H](CO)[C@@H]2Cn3c(cccc3=O)[C@H]1N2Cc1ccncc1,0,-7,1,.,.,.,.
C[C@@H]1CCCCO[C@H](CN(C)Cc2ccncc2)[C@H](C)CN([C@H](C)CO)C(=O)c2cc(NS(=O)(=O)c3cccs3)ccc2O1,0,33,-33,.,.,.,.
N#C[C@H]1[C@H](c2ccc(C#CC3CC3)cc2)[C@@H](CO)N1C(=O)c1cccc(F)c1,19,?,-38,97*,101*,6,-5
COc1ccccc1NC(=O)N1CCCCN2[C@@H](CO)[C@H](c3ccc(C#Cc4ccccc4)cc3)[C@@H]2C1,8,112*,?,92,108*,118*,104*
C[C@@H]1CN([C@@H](C)CO)C(=O)c2cc(C#Cc3ccccc3F)cnc2O[C@@H]1CN(C)C(=O)c1ccc2c(c1)OCO2,-5,68,-49,.,.,.,.
COCCNC(=O)C[C@H]1C[C@H]2c3cc(NS(=O)(=O)c4ccc(F)cc4)ccc3O[C@H]2[C@@H](CO)O1,-2,-62,5,.,.,.,.
CN(C)CC#Cc1ccc([C@H]2[C@H](CO)N3CCCCN(C(=O)Nc4ccccc4F)C[C@@H]23)cc1,17,-21,-19,.,.,.,.
CCC(=O)N1CC[C@@H]2[C@H]1c1cc(-c3ccccc3F)ccc1N(C)[C@@H]2CO,3,100*,30,104*,16,-10,9
C[C@@H](O)C#Cc1ccc2c(c1)O[C@@H](CN(C)C(=O)Nc1ccccc1)[C@@H](C)CN([C@@H](C)CO)S2(=O)=O,1,71,-25,.,.,.,.
C[C@@H](NC(=O)[C@@H]1[C@@H](CO)[C@@H]2Cn3c(cccc3=O)[C@@H]2N1S(C)(=O)=O)c1ccccc1,2,44,.,.,.,.,.
Cc1cc(C(=O)Nc2cccc3c2O[C@@H](CN(C)Cc2ccc(C(=O)O)cc2)[C@@H](C)CN([C@H](C)CO)C3=O)n(C)n1,-1,.,9,.,.,.,.
Cc1ccc(S(=O)(=O)N(C)C[C@@H]2OCCCC[C@@H](C)Oc3ccc(NC(=O)NC4CCCCC4)cc3C(=O)N([C@@H](C)CO)C[C@H]2C)cc1,-4,40,-71,.,.,.,.
OC[C@H]1[C@H](c2ccc(C#Cc3cccnc3)cc2)[C@H]2CN(Cc3ccccc3F)CCCCN21,2,110*,-71,107*,79,16,103*
N#C[C@@H]1[C@@H](c2ccc(C3=CCCCC3)cc2)[C@H](CO)N1C(=O)NC1CCCCC1,0,98*,-28,103*,67,-10,87*
C/C=C/c1ccc2c(c1)O[C@H](CN(C)C(=O)c1ccc3c(c1)OCO3)[C@H](C)CN([C@H](C)CO)S2(=O)=O,-5,52,-11,.,.,.,.
O=C(Nc1cccc(F)c1)N1CCCCN2[C@@H](CO)[C@H](c3ccc(C#Cc4cccnc4)cc3)[C@@H]2C1,9,103*,-76,103*,79,26,101*
COc1cccc(NC(=O)C[C@H]2CC[C@@H]3[C@H](COc4ccc(NC(=O)c5ccccc5F)cc4C(=O)N3C)O2)c1,-4,27,-75,.,.,.,.
CCCN(C)C[C@@H]1OCCCC[C@H](C)Oc2ccc(NC(=O)C3CCCCC3)cc2C(=O)N([C@@H](C)CO)C[C@@H]1C,9,112*,-83*,96*,71,10,24
SMILES,C diff growth,T cruzi growth-1,Pf Dd2 growth,T cruzi growth-2,T cruzi growth-3,NIH3T3 tox,3T3 cytotox 2
COc1ccc(-c2ccc3n(c2=O)C[C@@H]2[C@@H](CO)[C@H](C(=O)N(C)C)N(CC4CC4)[C@H]32)cc1,10,103*,-3,22,9,-3,19
C[C@@H]1CN([C@H](C)CO)C(=O)c2cc(C#Cc3cccc(F)c3)cnc2O[C@H]1CN(C)C(=O)C1CCCCC1,.,101*,-71,110*,84,-2,103*
COc1ccc(CN(C)C[C@H]2OCCCC[C@@H](C)Oc3ccc(NC(=O)NC(C)C)cc3C(=O)N([C@@H](C)CO)C[C@H]2C)cc1,-1,18,-37,.,.,.,.
O=C(C[C@H]1CC[C@H](NC(=O)Nc2ccccc2F)[C@@H](CO)O1)NCc1ccc(Cl)cc1,6,31,-9,.,.,.,.
COc1ccc(S(=O)(=O)N(C)C[C@@H]2Oc3c(NC(=O)c4nc5ccccc5s4)cccc3C(=O)N([C@H](C)CO)C[C@@H]2C)cc1,3,112*,-41,99*,111*,38*,51*
Cc1noc(C)c1NC(=O)Nc1ccc2c(c1)C(=O)N(C)[C@@H]1CC[C@H](CC(=O)N[C@@H]3CCN(Cc4ccccc4)C3)O[C@@H]1CO2,-9,27,-21,.,.,.,.
CCCC(=O)N1CC2(CCN(C(=O)NC(C)C)CC2)c2c([nH]c3cc(OC)ccc23)[C@@H]1CO,-7,.,20,.,.,.,.
C[C@H]1CN([C@@H](C)CO)S(=O)(=O)c2ccc(/C=C/c3ccccc3)cc2O[C@@H]1CN(C)Cc1ccc(C(=O)O)cc1,17,80,-18,.,.,.,.
Cc1ccc(-c2ccc3c(c2)O[C@@H](CN(C)Cc2cccnc2)[C@@H](C)CN([C@@H](C)CO)S3(=O)=O)cc1,9,102*,-80,92,81,52*,94*
CCCC#Cc1ccc2c(c1)O[C@@H](CN(C)Cc1ccncc1)[C@H](C)CN([C@H](C)CO)S2(=O)=O,9,117*,-70,98*,102*,72*,105*
CCNC(=O)C[C@H]1CC[C@H](NS(=O)(=O)c2ccc(F)cc2)[C@@H](CO)O1,3,.,-6,.,.,.,.
C[C@@H]1CN([C@H](C)CO)C(=O)c2cc(NS(=O)(=O)c3cccs3)ccc2O[C@@H](C)CCCCO[C@H]1CN(C)S(=O)(=O)c1ccc(Cl)cc1,-8,.,-70,.,.,.,.

# Assay outcomes as filed in PubChem BioAssay.
